For 40 sequences, sensor-assay potency score (higher = more potent) results are on record in the OligoGym collection.
Also: reference of the scale not given here.

The first experiment has as its target HNRNPL. The experiment is described as follows: pooled miR-30 sensor sort-seq; sequence = guide strand. The following applies: shRNA.
In the case of TTAAAAGTGAAGGTTAATCTTG, the sensor-assay potency score (higher = more potent) was -0.688. Still for that read-out and setting: for TACAGCGTAGCCATCAGCCATC the value was -1.38; for TTCTTGAACACATTCAAGCGTG, -0.271.

Take TTGAACACATTCAAGCGTGTAG: the sensor-assay potency score (higher = more potent) amounted to 0.215. On the same count and under the same terms, for ATAGTGTAAAGAACATCCGTGG the value was -0.231; for TAAAAGTGAAGGTTAATCTTGG, 0.553; for TTAAGGTTAAGTAAGCCTCTAC, 0.152. Turning to TAGAGTAGTTGACAAAAGCTGG, the sensor-assay potency score (higher = more potent) is -0.329.

The next experiment has as its target HNRNPU. The experiment is described as above. The following applies: shRNA.
On to TTTGCTTCTTAAAACCTGCCAC, for which the sensor-assay potency score (higher = more potent) worked out at 0.467. Same read-out and setting: for TTCATCTCAAAACACACTTTGC the value was -0.868; for TTGAGTAACTACCACGGCCAGG, -1.38.

With TTTCATCAAACTTTTCTCCATA, the sensor-assay potency score (higher = more potent) was -0.817. In turn, TTGCTTATAGTCTTCATCTTTT yielded a sensor-assay potency score (higher = more potent) of -0.867.

AACTACAACAGCTTTTCGCTGG came in with a sensor-assay potency score (higher = more potent) of 0.276. Sequence TTCTTCTTCAACAGGTGGCTGA returned a sensor-assay potency score (higher = more potent) of -0.158. For TTATCCATAATAGTATTTGTGC, the sensor-assay potency score (higher = more potent) was -0.391. In turn, TTCTTCCTTATATTGCTCCAAG showed a sensor-assay potency score (higher = more potent) of -1.21.

TATTGCTTTTCTTTGAGCCAGT showed a sensor-assay potency score (higher = more potent) of -0.865. With TAAAATTTCGCTTCTTTCGGGC, the sensor-assay potency score (higher = more potent) was 0.159.

Another experiment deals with HOOK2. The experiment is described as above. The conditions noted are these: shRNA.
Sequence TTAGGAAATAGTACCTGCGGGA gave a sensor-assay potency score (higher = more potent) of -0.0973. The same measure, in the same setting: for TCCTCTGCAACTCCAGATCTGC the value was -1.56. Same read-out and setting: for TGGAACGTCTGTAACCAGGTGA the value was 0.0642; for TTCCATGGTCTGCATGACCATG, -1.55; for TACGTCTCTGGTGACAGGGAGT, -0.714. Still for that read-out and setting: to TTTCTCAAAGTCCATCTCCAGG belongs -1.2; to TCAGCTTCCAGTTGGGACCTGG, -0.00912. Take TTTTTCTCGCAACTGATGGCAC: the sensor-assay potency score (higher = more potent) was -0.412.

TCACTTAGGAAATAGTACCTGC: the sensor-assay potency score (higher = more potent) is -0.233. On the same count and under the same terms, for TTCTGACACAGGATGCGCCAGG the value was -0.785; for ATGGTCTGCATGACCATGCGGG, -1.25. As to TACTAGGCTCCGTAAGACCATC, the sensor-assay potency score (higher = more potent) was -1.58.

For another experiment, the target named is HOXA6. Described as above. The following applies: shRNA.
Sequence TTGGACTGTTGGTAGAAACAAG returned a sensor-assay potency score (higher = more potent) of -1.21.

Turning to TGAGGTGTACGTCTTGTCCGGG, the sensor-assay potency score (higher = more potent) is -0.648. Still for that read-out and setting: for TTGGTAGAAACAAGGTGAGGTG the value was -0.106; for TATCAGAATAGAAACACGAGGC, -0.218.

TGTTGGTAGAAACAAGGTGAGG registered a sensor-assay potency score (higher = more potent) of -1.56. TTGTACTGCTGCTCGGGAGAAA: the sensor-assay potency score (higher = more potent) was -0.818. For the sequence TTGTCCGGGAGACTCGACGCCC, the sensor-assay potency score (higher = more potent) is -0.988. The sequence TTGATGAGCTTGTTTTCCTTTT returned a sensor-assay potency score (higher = more potent) of -0.78. The sequence TTGGCGATCTCGATGCGGCGGC came in with a sensor-assay potency score (higher = more potent) of -0.809.
